The whole screen tested about 400,000 compounds, of which about 13,000 (3.2%) were called active. A call without a number means that no potency is given here. About 18% were inconclusive and are not listed. The sample holds actives, similar compounds and a random draw of the others, so the mix is not that of the screen. Calls follow the shape of the dose curve; as a rule, active = well fitted cell-killing curve with a large enough effect; inconclusive = small, poorly fitted or top-dose-only effect, or effect the other way; inactive = flat fitted curve, though single readings scatter.
Potency is read from the fitted curve at half-maximal effect.

A short description of the experiment: qHTS assay for MDR1-selective chemotherapeutics: Primary screen using the drug-selected MDR subline cells KB-V1. Also: nearly all actives have a fitted effect of over 60% in size. The note with it: KB-V1 MDR cells viability, CellTiter-Glo, 72 h; series mostly up to 46.1 µM. The method in brief:
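In this primary screen, KB-V1 cells overexpressing P-gp are incubated with library compounds (lowest to highest concentration) for 72 h at 37 degrees C before a luminescent ATP viability read.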
On the technique in general: qHTS replaces the single test concentration by a dilution series.
Regarding `Cc1ccc(C=O)c([B-](F)(F)F)c1`, the Potency entry is “inactive”.
To `COCCCNCCOCCOc1ccc(Cl)cc1Br` belongs “inactive”; to `CCc1ccc(-c2cc(C(=O)NN3CCN(C)CC3)c3ccccc3n2)cc1`, “inactive”; to `CCN(c1ccccc1)S(=O)(=O)c1ccc(NC(=O)C(C)(C)C)cc1`, 11.6 µM (active).
To `CCC1(C(=O)c2ccccc2)C(c2cccc([N+](=O)[O-])c2)C1(C(=O)OC)C(=O)OC` (centres undefined) belongs 23.1 µM (active); to `CCc1ccccc1NC(=O)N1CCN(C(=O)c2nsc3ccccc23)CC1`, “inactive”; to `CN1OC[C@@H]2CN(S(=O)(=O)c3cccc(C(F)(F)F)c3)[C@H](c3ccc(-c4cc5ccccc5o4)cc3)C[C@@H]21`, “inactive”.
Then `Cn1nc(N)c2ncc(C(Cl)(Cl)Cl)nc21`, with “inactive”.
`COCCNC(=O)c1ccc2c(c1)N=C(C)c1cc(C)ccc1S2`: the Potency is 0.92 µM (active).
Then `CCC(=O)N1Cc2cc(C(=O)NCc3cccc(F)c3)nc(-c3cccc(C4=CCCC4)c3)c2[C@H]1CCO`, with “inactive”; and `COc1cccc(CNC(=O)C(NS(=O)(=O)c2ccc3nc(C)sc3c2)C(C)C)c1` (centres undefined), with “inactive”.
To `Nc1c(C(=O)NCc2ccccc2)nnn1Cc1cccc(Cl)c1` belongs 9.2 µM (active).
Turning to `CSc1ccccc1C(=O)NCc1ccccc1`, the Potency entry is “inactive”.
To `CC1(C)Cc2ccccc2-c2c[nH]c(=O)n21` belongs “inactive”; to `Cc1cc(C(=O)N/N=C\C(Br)=C\c2ccccc2)c(C)o1`, “inactive”.
Then `COc1cc(Cn2c3ccc(NC(=O)CC(C)c4ccccc4)cc3c(=O)n2C)ccc1F` (centres undefined), with “inactive”; and `CCOc1ccccc1CNC(=O)c1cnc2c(-c3ccc(OCC)c(OCC)c3)c(C)nn2c1C`, with “inactive”; and `CC(=NCc1ccco1)c1c(C(F)(F)F)[nH]n(-c2nc3ccccc3s2)c1=O`, with 9.2 µM (active).
Then `COc1ccccc1CNC(=O)c1cc(-c2cc(F)ccc2OC)n[nH]1`, with “inactive”; and `COc1ccc(CN2C(=O)C(CC(=O)NCCCCc3ccccc3)CC(C(=O)N3CCOCC3)=C2C)cc1` (centres undefined), with “inactive”; and `CCc1nc2c(OCc3ccccc3)cccn2c1N(C)C(=O)c1ccco1`, with “inactive”.
Regarding `N=c1c2c3c(sc2ncn1CCCN1CCOCC1)CCCCC3`, the Potency is 8.2 µM (active).
To `Cc1ccc(S(=O)(=O)/N=C2\C=C(NS(=O)(=O)c3ccc(C)cc3)C(=O)c3ccccc32)cc1` belongs “inactive”; to `Oc1c(C(c2ccc(F)cc2)N2CCN(Cc3ccccc3)CC2)sc2nc(-c3ccco3)nn12` (centres undefined), “inactive”.
Regarding `CCCNC(=O)C1(C)CCN(C(=O)c2cc(F)ccc2C)C1` (centres undefined), the Potency result was “inactive”.
To `CC1CCCN(CC(O)COCc2ccccc2)C1` (centres undefined) belongs “inactive”; to `CCOC(=O)c1nn(-c2cccc(C)c2)cc1C(=O)c1ccccc1`, 14.6 µM (active).
Then `CCOc1ccc(NC(=O)C(CC(C)C)N2Cc3ccccc3C2=O)cc1` (centres undefined), with “inactive”.
Then `CCOc1ccc(NC(=O)c2cnn(-c3ccccc3)c2-n2cccc2)cc1`, with “inactive”; and `Cc1ccc(OCC(=O)NNC(=S)NCc2ccccc2)cc1`, with “inactive”.
Turning to `COC(=O)[C@]12CCCCC=C1N(Cc1cccc3ccccc13)C(=O)[C@H](CC(=O)N1CCOCC1)C2`, the Potency entry is “inactive”.
To `O=C(CN1CCN(S(=O)(=O)c2ccc(Cl)s2)CC1)NCc1ccc(Cl)cc1` belongs 3.66 µM (active); to `CCOc1ccc(NC(=O)c2ccccc2NS(C)(=O)=O)cc1`, “inactive”; to `O=C(NCCc1ccccc1)C1CCN(S(=O)(=O)c2ccc(Br)s2)CC1`, 2.06 µM (active).
To `CCCCCn1c(=O)[nH]c2cc(C(=O)Nc3ccc(F)cc3)ccc2c1=O` belongs “inactive”.
On to `CCNS(=O)(=O)c1ccc(CCC(=O)N2CCN(c3ccc(OC)cc3)CC2)cc1`, for which the Potency entry was “inactive”.
To `CN1C[C@@H](CO)O[C@@H](n2cnc3c(N4CCN(CCO)CC4)ncnc32)C1` belongs “inactive”.
To `O=C(Cn1c(-c2ccc(Cl)cc2)noc1=O)N1CCN(c2ccccc2F)CC1` belongs 9.2 µM (active).
To `CCOC(=O)C1(CCOc2ccccc2)CCN(Cc2cc(OC)c(O)cc2Cl)CC1` belongs “inactive”; to `O=C(Nc1ccc(F)cc1)c1ccc(S(=O)(=O)NCc2cccnc2)cc1`, “inactive”.
As to `CC(C)OC(=O)c1ccc(NCc2cc(O)ccc2O)cc1Cl`, the Potency entry is “inactive”.
Then `CN[C@H]1C[C@H]2c3cc(Oc4ccccc4C)ccc3CCN2C(=O)[C@H]1[C@H](C)O`, with “inactive”; and `Cc1cccc(-n2ncc(C(=O)N3CCN(c4ccc(Cl)cc4)CC3)c2C2CCN(C(=O)OC(C)(C)C)CC2)c1`, with “inactive”.
Take `CC(=O)NC(c1cccc(F)c1)c1nc(-c2cccc(F)c2)cs1` (centres undefined): the Potency entry is “inactive”.
To `C=C1C(=O)[C@]23C[C@H]1CCC2[C@@]1(C)C(C[C@@H]3O)[C@](C)(C(=O)O)CC[C@@H]1O` (some centres undefined) belongs “inactive”.
Then `Cc1ccnc(SCCn2c(N(C)Cc3ccccc3)nc3c2c(=O)n(C)c(=O)n3C)n1`, with “inactive”; and `COc1cccc(C(=O)Nc2cccnc2)c1OC`, with “inactive”; and `CN1CCN(c2oc(-c3ccc(COc4ccc(Cl)cc4)o3)nc2C#N)CC1`, with “inactive”.
Then `COc1ccc(N2C(=O)C(CC(=O)Nc3ccc(F)cc3)N(CCc3cccs3)C2=O)cc1` (centres undefined), with 18.4 µM (active).
As for `Cc1cccc(Nc2nc(-c3ccccc3)cs2)n1`, the Potency result is “inactive”.
Then `O=S1(=O)CC(N2CCC(Cc3ccccc3)CC2)CN1Cc1ccccc1` (centres undefined), with “inactive”; and `CN(C)c1ccnc(Nc2ccc(F)cc2)c1C#N`, with “inactive”.
In the case of `CSc1ncc(Sc2ccccc2)c(C(=O)O)n1`, the Potency result was “inactive”.
Then `OC(c1ccc(F)cc1)c1ncc(-c2cccc(C(F)(F)F)c2)[nH]1` (centres undefined), with “inactive”; and `Cc1nn2c(=O)cc(COC(=O)CNC(=O)c3ccc(F)cc3)nc2s1`, with “inactive”; and `CC(C)c1ccc(S(=O)(=O)NC2CCCC2)cc1`, with “inactive”.
To `Cc1ccc(-c2noc(CSc3nnc(-c4ccncc4)n3-c3ccc(F)cc3)n2)cc1` belongs 8.2 µM (active); to `Clc1ccccc1CSc1nncn2c1cc1occc12`, “inactive”; to `CC(=O)Nc1c(-c2ccc(C)cc2)nc2ccc(Cl)cn12`, “inactive”.
To `Cc1cc(C)c2cc(CN(Cc3cccs3)Cc3nnnn3CC3CCCO3)c(=O)[nH]c2c1` (centres undefined) belongs 16.4 µM (active); to `COc1ccc2ncc3c(-c4ccc(C)c(C)c4)nn(CC(=O)NC4CCCC4)c3c2c1`, “inactive”.
For `CN1OC[C@@H]2CN[C@H](c3ccc(-c4ccccc4)cc3)C[C@@H]21`, the Potency entry is “inactive”.
Then `COc1cc(C(=O)N2CCOC23CCN(Cc2ccccc2)CC3)cc(OC)c1OC`, with “inactive”; and `COc1ccc(C(=O)NNC(=S)NC(=O)c2ccccc2)cc1`, with “inactive”.

The record behind these values is PubChem BioAssay AID1347076 (National Center for Advancing Translational Sciences (NCATS), 2019).
